# Compound activity as filed in PubChem BioAssay.
# An excerpt weighted towards active compounds, which were near 1.1% of everything screened.
# Gli-Sufu block: antagonists of Gli-Sufu signaling; inhibition, % at 5 µM; AID 588413; actives 0.74% (n = 340,000); Sufu-KO-LIGHT fibroblasts, Gli luciferase reporter luminescence;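 active = inhibition above about 55%, limit read from the data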
# Shn3 3UTR inh: inhibitors of Schnurri-3 3'UTR reporter in osteoblasts. Clone20 osteoblast Shn3 3'UTR firefly luciferase, 24 h. inhibition, % at 12.5 µM. actives 0.52% (n = 360,000). AID 588674;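 active = mean inhibition of at least 75% with every replicate also reaching 75%; inconclusive = mean inhibition at least 75% but some replicate below; inactive = mean inhibition below 75%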
# NCOA2 inhibitor: human SRC2 (NCOA2) inhibition. HEK293 GAL4-SRC2 luciferase reporter, luminescence. inhibition, % at 9 µM. actives 0.17% (n = 370,000);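 active = inhibition above the mean inhibition of all tested compounds plus 3 SD, set per campaign, cut at about 52% in these data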
# SRC3 inh: human NCOA3 inhibition; actives 0.17% (n = 360,000); Q9Y6Q9; inhibition, % at 3.6 µM; HEK293 GAL4-SRC3 luciferase reporter, luminescence;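 active = inhibition above a per-campaign cutoff, the mean of all compounds plus 3 SD, cut at about 60% in these data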;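 note: higher means less SRC3-driven luciferase light from the GAL4 reporter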
# SRC1 inh: inhibits human SRC1 coactivator; Q15788; HEK293 GAL4-SRC1 luciferase reporter, luminescence; inhibition, % at 3.6 µM; actives 0.12% (n = 360,000); AID 588354;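 active = inhibition above the campaign mean plus 3 SD, with each screening campaign given its own cutoff, cut at about 60% in these data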
# NR5A2 inv ag: suppresses constitutive activity of human LRH-1; O00482; HEK293T StAR-luciferase reporter, LRH-1 transfected, 24 h; inhibition, % at 3.6 µM; actives 0.13% (n = 360,000);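 active = inhibition above the mean inhibition of all tested compounds plus 3 SD, cut at about 73% in these data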
# Target sequence (O00482 whole entry, looked up): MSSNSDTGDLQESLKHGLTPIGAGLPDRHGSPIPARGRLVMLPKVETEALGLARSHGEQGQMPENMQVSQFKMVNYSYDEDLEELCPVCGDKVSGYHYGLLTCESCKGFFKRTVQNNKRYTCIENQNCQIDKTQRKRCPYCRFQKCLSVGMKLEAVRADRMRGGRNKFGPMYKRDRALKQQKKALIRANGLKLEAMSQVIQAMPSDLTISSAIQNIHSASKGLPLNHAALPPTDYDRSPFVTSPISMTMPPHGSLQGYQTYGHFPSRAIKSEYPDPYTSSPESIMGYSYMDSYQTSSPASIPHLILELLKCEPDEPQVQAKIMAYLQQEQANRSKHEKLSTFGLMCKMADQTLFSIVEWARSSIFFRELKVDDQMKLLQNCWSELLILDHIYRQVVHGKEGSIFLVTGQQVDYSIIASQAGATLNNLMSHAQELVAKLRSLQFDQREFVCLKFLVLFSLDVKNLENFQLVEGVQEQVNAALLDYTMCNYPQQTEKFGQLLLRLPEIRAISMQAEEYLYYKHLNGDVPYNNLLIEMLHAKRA
# Numbers stand for hits; 0 = inactive; ? = inconclusive; - = no result shown.
SMILES,Gli-Sufu block,Shn3 3UTR inh,NCOA2 inhibitor,SRC3 inh,SRC1 inh,NR5A2 inv ag
CC1CC(C)C(=NNC(N)=O)C(C(O)CC2CCC(=O)NC2=O)C1 (stereo unspecified),0,0,57.5,73.6,75.5,99.1
Cc1cccc(/C=C(\c2nc3ccccc3[nH]2)S(=O)(=O)c2ccccc2)c1,0,92.8,64.3,0,0,0
CC(C)CNc1cccc2c1S(=O)(=O)N(Cc1cn(Cc3ccc(F)cc3)nn1)Cc1ccccc1O2,-,-,0,-,-,-
Cc1ccc(NC(=O)c2cccc(Oc3ccc([N+](=O)[O-])cc3)c2)c(C(=O)O)c1,0,0,0,0,0,0
Oc1ccccc1N=Nc1ccccc1O,87,0,0,69,0,0
COC(=O)c1cn(-c2ccc3c(c2)[C@]2(CC(=O)N(C)C2c2ccccc2)C(=O)N3CC(C)C)nn1 (stereo partly specified),-,-,0,-,-,-
C=CCn1c(SCC(=O)Nc2ccc(CCCC)cc2)nnc1-c1ccc(Cl)cc1,-,-,0,-,-,-
O=C(NCCc1ccccc1)c1ccc2c(c1)OCCO2,0,0,76,0,0,0
CCOc1ccc(/C=N/Nc2cc(N3CCOCC3)ncn2)c(O)c1,-,93,0,0,0,0
CCN1C(C(=O)Nc2cc(C)on2)=C(O)c2ccccc2S1(=O)=O,0,0,0,0,0,0
O=C(COc1ccc(Cl)cc1)NCCCNC(=O)c1cccnc1,0,0,0,0,0,0
Fc1cc(F)c(F)c(SCCc2ccncc2)c1F,0,87,0,0,0,0
CC(c1ccccc1)n1cc(C(=O)N2CCCN(Cc3ccccc3)CC2)nn1 (stereo unspecified),-,-,0,-,-,-
COc1ccc2c(c1)CN1CN(Cc3ccc(F)cc3)S(=O)(=O)CC21 (stereo unspecified),-,-,0,-,-,-
O=C(Nc1ccc([N+](=O)[O-])cc1)Nc1ccc(OC(F)F)c(Cl)c1,58,88,0,75,0,0
Clc1ccc(OCCN2CCN(c3ncnc4sccc34)CC2)cc1,81,?,0,0,0,0
c1ccc(CCc2nn3c(-c4ccncc4)nnc3s2)cc1,0,0,0,0,68,0
CCOC(=O)[C@]12CCCC=C1N(CCCOC)C(=O)[C@@H]2CC(=O)NCC12CC3CC(CC(C3)C1)C2,-,-,0,-,-,-
CC(C)(C)c1ccc(C(=O)O/N=C(\N)c2ccccc2)cc1,89,0,80,82,82,0
COc1ccccc1N1CCN(S(=O)(=O)c2ccc3c(c2)CCC(=O)N3)CC1,-,-,0,-,-,-
CCOC(=O)[C@]12CCCC=C1N(Cc1ccc(OC)cc1)C(=O)[C@@H]2CC(=O)N1CCCC1,-,-,0,-,-,-
C/C=C/C(=O)N1CCC(C(=O)NCC2COc3ccccc3O2)CC1 (stereo unspecified),-,-,0,-,-,-
CCC(=O)N1CCc2cc(S(=O)(=O)Nc3ccccc3C)ccc21,0,0,0,0,0,0
COc1ccc(NS(=O)(=O)c2ccc(C)c(C(=O)OC(C)C(=O)N3CCOCC3)c2)cc1 (stereo unspecified),0,0,0,0,0,0
CC1CN(c2nc3ccccc3nc2SCC(=O)N2CCN(S(=O)(=O)c3ccccc3)CC2)CC(C)O1 (stereo unspecified),-,-,0,-,-,-
SMILES,Gli-Sufu block,Shn3 3UTR inh,NCOA2 inhibitor,SRC3 inh,SRC1 inh,NR5A2 inv ag
O=C(CSc1nnc(COc2ccccc2)n1-c1ccccc1)Nc1ccc(S(=O)(=O)Nc2nccs2)cc1,-,-,0,-,-,-
CC(=O)Nc1ccc(NC2=C(Cl)C(=O)c3ccccc3C2=O)cc1,0,-,0,-,-,-
Cc1cc(C)n(CCC(=O)N/N=C/c2c(O)ccc3ccccc23)n1,0,97,0,0,0,0
CCOC(=O)/C(=C/c1ccc(OC(F)F)cc1)C1=Nn2c(nnc2-c2ccc(Cl)cc2)SC1,0,95,0,0,0,0
CC(C)(C)[C@@H]1COC(=O)[C@@H](NC(=O)OCC2c3ccccc3-c3ccccc32)C/C=C\C[C@@H](CC(=O)NCCO)C(=O)N1,0,86,0,0,0,0
Cc1cc(C(=O)Cn2cnc3cc(F)ccc3c2=O)c(C)n1C1CC1,0,93,0,0,0,0
Oc1c(C(Nc2ccccn2)c2cccnc2)cc(Cl)c2cccnc12 (stereo unspecified),0,0,0,0,0,0
CCCc1cc(=O)[nH]c(SCC(=O)NC2CCCCCCC2)n1,0,0,0,0,0,0
COC(=O)C1CN(C2CC2)CCS(=O)(=O)N1Cc1cn(Cc2ccc(C)cc2)nn1 (stereo unspecified),-,-,0,-,-,-
CN(CCc1ccccn1)C(=O)c1cc2ccccn2n1,-,-,0,-,-,-
COc1cccc2c1C(=O)c1c(O)c3c(c(O)c1C2=O)CC(O)(C(C)=O)CC3OC1CC(N(C)C)C(O)C(C)O1 (stereo unspecified),69,94,55,85,75,97
COCCn1c(C)cc(C(=O)COc2ccc(C)nc2[N+](=O)[O-])c1C,0,0,53.7,0,0,0
CC(C)CCCCCCCCCCCCC(=O)NCC(=O)NC1C(C)OC(Nc2ncnc3nc[nH]c23)C(O)C1O (stereo unspecified),70,92,0,91,87,88
N#Cc1cc2c(nc1SC1CC(=O)N(c3ccccc3)C1=O)CCC2 (stereo unspecified),0,0,-,77,0,0
COc1ccc2[nH]c(C)c(CCN(Cc3cccs3)C(=S)Nc3ccc(F)cc3)c2c1,0,86,-,0,0,0
O=C(CCCc1ccccc1)c1ccc2c(c1)OCCO2,0,0,75,70,71,0
CC(C)C[C@@H](CO)N(Cc1ccccc1)S(=O)(=O)N(Cc1ccccc1)[C@@H](CO)CC(C)C,0,90,-,0,0,0
O=C(c1cc(COc2cccc(C(F)(F)F)c2)on1)N1CCC(c2ccccc2)CC1,0,0,0,0,0,0
COC(=O)[C@H](CC(C)C)N1Cc2nnn(CC3CCCCC3)c2-c2ccccc2S1(=O)=O,-,-,0,-,-,-
O=C(Nc1ccccc1Oc1ccccc1)c1cc([N+](=O)[O-])ccc1Cl,0,0,55,0,0,0
C/C(C=NNC(=O)CSc1nnc(-c2ccc(Cl)cc2)n1-c1ccccc1)=C\c1ccccc1,-,-,0,-,-,-
O=C(NCCCn1ccnc1)C(=O)NCC1OCCCN1S(=O)(=O)c1ccccc1 (stereo unspecified),0,90,0,0,0,0
C[C@H]1CCCN1c1cccc2c1S(=O)(=O)N(C1CC1)CCCO2,-,-,0,-,-,-
CC1CCCCC1C(=O)N1CCC(Oc2cccnc2)CC1 (stereo unspecified),-,-,0,-,-,-
C/C(=N\Nc1ncc(Cl)cc1Cl)c1ccccn1,76,86,-,0,0,0
COc1cccc2c1C(=O)c1c(O)c3c(c(O)c1C2=O)C[C@@](O)(C(=O)CO)C[C@@H]3OC1CC(N)C(O)C(C)O1 (stereo partly specified),91,87,0,0,0,78
O=C(NCCc1ccccc1)c1ccc2c(c1)OCCCO2,70,?,88,74,74,78
Cn1cnc([N+](=O)[O-])c1S(=O)(=O)Oc1cccc2ccccc12,0,97,0,0,0,0
